Measurements published in ChEMBL document CHEMBL4513216, “Probing the Open Global Health Chemical Diversity Library for Multistage-Active Starting Points for Next-Generation Antimalarials” (ACS Infect Dis, 2020).
The campaign covered roughly 69,000 compounds. About 8,600 (12%) showed an effect of 50% or more. Only a selection was taken, and strong results are over-represented in it overall.

Tested on: Plasmodium berghei
Experiment: Screen against P. berghei liver stage (PbLuc), transformed with Luciferase, at 10uM
Assay type: functional, HepG2
Settings: tested at 10 uM

| SMILES | INHIBITION [%] |
| --- | --- |
| Cc1cc2c(=O)n3c(nc2s1)CCN(Cc1cnc(C)n1C)CC3 | 23.2 |
| COc1ccc(-n2nc(C3CC3)nc2CCn2cnnn2)cc1 | 52.5 |
| Cc1nc2ccc(C(=O)N3CCN(CCO)[C@@H]4CS(=O)(=O)C[C@@H]43)cc2o1 | 22.3 |
| c1csc(CN2CCCn3nnc(COCC4CC4)c3C2)n1 | 15.8 |
| CS(=O)(=O)c1cnc(N2CCCC2)nc1C1CCN(C(=O)C2CC2)CC1 | -15.7 |
| CCc1nc(CN2CCN(CC(O)c3ccccc3)CC2)no1 (centres undefined) | 42 |
| COCC(=O)N1CCC(c2nc3ccc(-c4ccccc4)cn3n2)CC1 | -28.2 |
| CC(C)(C)n1ncc(NCC(O)c2ccccc2C(F)(F)F)c(Cl)c1=O (centres undefined) | 82.2 |
| CC(=O)N1CCC2(CCN(CC3CCOC3)C2)CC1 (centres undefined) | 42.1 |
| O=C(c1ccn(-c2ccccc2)n1)N1CCCC(n2cccn2)C1 (centres undefined) | 2.97 |
| CC(C)CCN1C(=O)C2(NC(=O)c3ccccc3O2)c2ccccc21 (centres undefined) | 55.1 |
| Cc1cccc(C(CNC(=O)NCc2cc[nH]n2)N2CCOCC2)c1 (centres undefined) | 35.95 |
| Cn1ncc2c(NC3CCCN(C(=O)C4CC4)C3)nc(C(C)(C)C)nc21 (centres undefined) | 62.9 |
| CNS(=O)(=O)c1cccc(C(C)NCc2cccc(OC)c2)c1 (centres undefined) | 20.1 |
| CCc1sc(-c2nnc(CNCCn3cc(C)cn3)o2)cc1C | 30.8 |
| COCC(=O)N1CCC2(CC1)COCCN2CCN(C)C | 0.547 |
| CC1COCCN1C(=O)NCCCn1ccnc1 (centres undefined) | 24.8 |
| Cc1cccn2c(CC(=O)N3CCC(Oc4ncccn4)CC3)cnc12 | -30.3 |
| c1ccc2ncc(CC3CCNCC3)cc2c1 | -0.232 |
| CN(C)C(=O)N1CCN(c2cc(N3CCCC3CO)ncn2)CC1 (centres undefined) | -3.68 |
| CC(C)(C)NC(=O)c1cccc(CN2CCS(=O)(=O)CC2)c1 | 47.3 |
| CCc1cnc(CN(C)C2CCN(CC(=O)Nc3nccs3)C2)o1 (centres undefined) | 52.3 |
| CC(C)c1ccc(CCC(=O)N2CCOCC2c2ncon2)cc1 (centres undefined) | -3.2 |

| SMILES | INHIBITION [%] |
| --- | --- |
| O=C(CC(F)(F)F)N1CCc2onc(Cn3cccn3)c2C1 | 32.4 |
| COc1ccc(NCc2nc(=O)n(CCC(C)C)[nH]2)cc1 | -27.6 |
| CC1(C)CN(CC(=O)NCc2ccccc2F)C[C@]1(C)O | -2.97 |
| CCC(=O)Nc1ccc2c(c1)C1(CCOCC1)CN2CCF | 10.4 |
| O=C(C1CCOC1)N1CCc2ncc(CNc3ccccn3)n2CC1 (centres undefined) | 41.5 |
| COc1ccc(CNC(=O)Cc2csc(C(C)=O)c2)cc1 | 33 |
| O=C1OCCN1C1CCN(Cc2cc3n(n2)CCCNC3)CC1 | -78.3 |
| CN(C)c1ncccc1CNC(=O)NCc1ccco1 | -36.3 |
| c1ccc(CN2CCCC(Cn3cncn3)C2)nc1 (centres undefined) | 24 |
| Cc1ccc(Sc2ccc(CN3CCC4(CC3)NCCNC4=O)o2)cc1 | 66.1 |
| Cc1cc(C)n(C2CCCN(C(=O)CCOc3cccc(F)c3)C2)n1 (centres undefined) | -25.9 |
| COc1ccc(CN2CCC(C(N)=O)C2)c(Br)c1OC (centres undefined) | -0.87 |
| Cc1cc(C)n(CC2CCCN2C(=O)c2ccc(N(C)C)nn2)n1 (centres undefined) | 38.8 |
| O=C(c1n[nH]c2c1CN(C1CCOC1)CC2)N1CCCC1 (centres undefined) | 12.4 |
| CCn1nc(C)c(NC(=O)c2nnn(Cc3ccccc3)c2OC)c1C | 27.5 |
| CCOC(=O)CNC(=O)N1CCC(OC)c2ccccc2N(C)C(=O)C1 (centres undefined) | 29.8 |
| CC(C)c1nc(CN2CCOC(Cn3cncn3)C2)cs1 (centres undefined) | -33.9 |
| Cc1cccc(S(=O)(=O)N2CCCc3c(c(=O)n(C)n3C)C2)c1 | 70.4 |
| NC(=O)N1CCCN(CCc2nc(-c3cccc(Cl)c3)no2)CC1 | 2.22 |
| Cc1nccn1CC1CCN(C(=O)Cc2ccccc2)CC1 | 65.9 |
| CC(=O)N1CCC(n2ccc(-c3cnc(NCC(C)C)nc3)n2)CC1 | 56 |
| CCS(=O)(=O)NCCCNc1ncnc2cc(F)c(F)cc12 | -30.5 |
| Cc1ncnc2c1CCN(C(=O)Cc1ccccn1)CC2 | 14.1 |

| SMILES | INHIBITION [%] |
| --- | --- |
| CN(C)CC1COCCN1C(=O)c1ccccc1C(=O)c1ccccc1 (centres undefined) | 22.6 |
| Cc1ccc(CS(=O)(=O)N2Cc3c(CN(C)C)nn(C)c3C2)cc1 | 8.6 |
| Cn1cnc2c1CCN(CCCOc1ccc(S(C)(=O)=O)cc1)C2 | 49 |
| Cc1cnc(N2CCOC3(CCCN(C)C3)C2)nc1 (centres undefined) | 52.3 |
| CCCN1CCC(CC(=O)N2CCC(C(O)c3nccn3C)CC2)CC1 (centres undefined) | 6.69 |
| Cc1nc(NCC2CC2)nc2c1COCC21CCNC1 (centres undefined) | 38.1 |
| O=C(c1ccncc1)N1CCCC2(CCN(c3cccnc3)C2=O)C1 (centres undefined) | -7.7 |
| Cc1cc(C)c(Cn2cncn2)cc1CN1CC[C@@H]2CC[C@H](C1)N2 | 19.4 |
| COC1CCN(C(=O)C2CC(=O)N(c3ccccc3Br)C2)CC1 (centres undefined) | 61.7 |
| O=C(c1cocn1)N1CCC2(CC1)CC(Oc1ccccn1)CO2 (centres undefined) | -0.804 |
| Cc1nc(C)c(C(=O)N2CCCC2c2nc(O)cc(C(C)C)n2)s1 (centres undefined) | 13.5 |
| CS(=O)(=O)C1(C(=O)NC2CCc3nccn3C2)CCCC1 (centres undefined) | 74.8 |
| COCCc1noc(CN2CCOC(CN(C)C)C2)n1 (centres undefined) | 15.3 |
| C[C@@H]1CN(C2(C(=O)N3CCCCCC3)Cc3ccccc3C2)C[C@H](C)O1 | -0.182 |
| COCCc1ncc(-c2c(C#N)c(N)nc3c2CCc2[nH]ccc2-3)cn1 | 27.9 |
| O=C(NC[C@H]1OC[C@@H]2CCN(c3ccccn3)C[C@@H]21)c1ccco1 | -0.804 |
| CCC[C@@H]1CN(Cc2cc3c(cc2OC)OCCO3)C[C@H]1C(=O)O | 54.4 |
| CCc1cccc(OCCCN(C)C(=O)CN2CCNC2=O)c1 | 17 |
| CSCC(C)(O)CNS(=O)(=O)c1ccc(Br)cc1 (centres undefined) | -23.5 |
| CCC(N)C(=O)N1CCC(OCc2ccc(Cl)c(Cl)c2)CC1 (centres undefined) | 47.7 |
| Cc1ccccc1C(CNc1ncnc2c1CCNCC2)N(C)C (centres undefined) | -59.8 |
| COCCC(=O)N1C[C@H](C(C)C)[C@@H](N(C)C)C1 | 19.4 |
| Cc1ccc(N2CCc3c(CN(C)Cc4ccco4)cncc3C2)nn1 | -11.2 |
